The text below walks through data of PubChem BioAssay (NCI).

Test systems include SK-MEL-2 melanoma; EKVX NSCLC; SN12C renal; UO-31 renal; TK-10 renal; ACHN renal; CAKI-1 renal; A498 renal; CCRF-CEM leukemia; MOLT-4 leukemia.
Assay in all cases: NCI-60 one-dose screen, 48 h (100 = growth as untreated, 0 = no growth, -100 = all killed)
What all share (conditions): 10 µM unless noted

This is part of a sample that, as a whole, favours compounds with a hit. Of some 83,000 tested, about 20% had one in any assay.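 The test compound was applied at a single concentration to cells in 96-well plates for 48 hours, and percent growth was recorded.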 Values without a mark were called inactive. Activity calls are given as the source filed them. Rule for the calls: active = growth percent below 10; inactive = the rest.

As to `Cc1cccc(NC(=O)CSc2nc3ccc([N+](=O)[O-])cc3[nH]2)c1`, the growth in the assay on SK-MEL-2 melanoma was 98.5%; with EKVX NSCLC, 70.9%; in the assay with SN12C renal, 80.7%; in the assay with UO-31 renal it was 54.2%; in the assay with TK-10 renal, 97.3%; in the assay on ACHN renal, 82.5%. For the same molecule, the growth with CAKI-1 renal is 61.4%; with A498 renal it was 63.5%; with CCRF-CEM leukemia, 78.4%; with MOLT-4 leukemia it was 77.2%.

As for `O=C(c1ccc(F)c(Cl)c1)N1c2ccccc2Sc2ccccc21`, the growth with SK-MEL-2 melanoma was 65.2%; in the assay with EKVX NSCLC it was 74.1%; with SN12C renal, 99.2%; in the assay with UO-31 renal, 72.9%; in the assay with TK-10 renal it was 85.2%; with ACHN renal, 104%. Also, the growth is 53.4% in the assay with CAKI-1 renal, 61.7% in the assay with A498 renal, 58.4% with CCRF-CEM leukemia and 44.1% in the assay with MOLT-4 leukemia.

As for `CC1(C)OC(=O)C(=Cc2cccc(Br)c2)C(=O)O1`, the growth was 103% in the assay on SK-MEL-2 melanoma; 100% with EKVX NSCLC; 101% in the assay with SN12C renal; 92.9% in the assay with UO-31 renal; 101% in the assay on TK-10 renal; 117% in the assay with ACHN renal. Moreover, the growth is 100% in the assay on CAKI-1 renal, 94.2% in the assay on A498 renal, 93.2% in the assay on CCRF-CEM leukemia and 89.9% with MOLT-4 leukemia.

In the case of `CC[C@@H](c1ccc2cc(OC)ccc2c1)C(C)(C)C(=O)F`, the growth in the assay with SK-MEL-2 melanoma was 94.8%; in the assay with EKVX NSCLC, 96.1%; in the assay with SN12C renal, 105%; with UO-31 renal it was 97%; with TK-10 renal, 126%; with ACHN renal, 104%. Further, the growth in the assay with CAKI-1 renal was 76.8%; with A498 renal, 98.4%; in the assay on CCRF-CEM leukemia, 114%; with MOLT-4 leukemia, 99.2%.

Regarding `COc1ccc(/C(C)=C(\c2ccc(Cl)cc2)c2ccc(OCCN3CCCC3)cc2)cc1`, the growth in the assay with SK-MEL-2 melanoma is 40.6%; in the assay with EKVX NSCLC, 61.2%; in the assay with SN12C renal, 66.5%; with UO-31 renal, 35.2%; with TK-10 renal it was 69.5%; in the assay with ACHN renal it was 60.1%. Further, the growth was 24.4% with CAKI-1 renal, 79.1% with A498 renal, 29.1% with CCRF-CEM leukemia and 23.4% in the assay with MOLT-4 leukemia.

As for `CCCCSCC(=O)c1ccccc1`, the growth in the assay with SK-MEL-2 melanoma is 85.2%; in the assay with EKVX NSCLC, 99%; in the assay with SN12C renal, 103%; in the assay with UO-31 renal, 85%; in the assay on TK-10 renal, 86.1%; with ACHN renal, 101%. The growth in the assay on CAKI-1 renal is 94.4%; with A498 renal, 106%; in the assay on CCRF-CEM leukemia, 91.9%; in the assay on MOLT-4 leukemia, 92.9%.

As to `CC1COCC(C)N1C1=C(Cl)C(=O)c2ccccc2C1=O` (stereo not given), the growth with SK-MEL-2 melanoma is 23.9%; in the assay on EKVX NSCLC, 89.9%; in the assay on SN12C renal it was 81.7%; with UO-31 renal it was 59%; with TK-10 renal it was 75.7%; in the assay on ACHN renal, 28.9%. Moreover, the growth in the assay on CAKI-1 renal is 65.4%; in the assay with A498 renal it was 109%; with CCRF-CEM leukemia it was 19.4%; with MOLT-4 leukemia, 9.7% (active).

Consider `COc1ccc(C2=Nc3c(N)ncnc3NC(c3cccc(Nc4ccnc5cc(C(F)(F)F)ccc45)c3)C2)cc1` (stereo not given), for which the growth is 73.7% in the assay on SK-MEL-2 melanoma; 54% with EKVX NSCLC; 63.9% with SN12C renal; 45.2% in the assay with UO-31 renal; 95.6% with TK-10 renal; 78.8% with ACHN renal. The growth is 61.5% in the assay on CAKI-1 renal, 65.2% with A498 renal, 42.4% in the assay on CCRF-CEM leukemia and 19.7% in the assay with MOLT-4 leukemia.

In the case of `Cn1cc(-c2nonc2-c2c[nH]c3ccc(F)cc23)c2cc(Br)ccc21`, the growth is 71.5% in the assay on SK-MEL-2 melanoma; 37.6% with EKVX NSCLC; 63.7% in the assay on SN12C renal; 30.4% with UO-31 renal; 57% in the assay on TK-10 renal; 38.4% with ACHN renal. For the same molecule, the growth in the assay with CAKI-1 renal was 25.3%; in the assay with A498 renal, 44.8%; in the assay on CCRF-CEM leukemia, 40.7%; with MOLT-4 leukemia, 32.1%.

Turning to `N#Cc1c(NC(=O)c2cccs2)[n+]([O-])c2ccc(Cl)cc2[n+]1[O-]`, the growth with SK-MEL-2 melanoma was 59.3%; in the assay on EKVX NSCLC it was 98.7%; with SN12C renal, 99.8%; in the assay on UO-31 renal, 98.6%; in the assay on TK-10 renal, 118%; with ACHN renal, 99.5%. Also, the growth is 73% in the assay with CAKI-1 renal, 41.4% in the assay on A498 renal, 95.9% in the assay with CCRF-CEM leukemia and 97.3% with MOLT-4 leukemia.

On to `CCC/C(=N\NC(N)=O)C(OC)OC`, for which the growth was 104% in the assay with SK-MEL-2 melanoma; 111% with EKVX NSCLC; 107% in the assay on SN12C renal; 89.3% in the assay on UO-31 renal; 85.3% in the assay on TK-10 renal; 105% in the assay on ACHN renal. The growth with CAKI-1 renal was 114%; in the assay with A498 renal, 91.1%; in the assay with CCRF-CEM leukemia, 106%; in the assay with MOLT-4 leukemia, 121%.

In the case of `COc1cc2cc(Oc3ccc(NC(=O)Nc4ccccc4)cc3)c(C)nc2cc1OCCN1CCCCC1`, the growth with SK-MEL-2 melanoma is 100%; in the assay with EKVX NSCLC it was 99.8%; with SN12C renal, 89.9%; in the assay with UO-31 renal it was 64.3%; in the assay on TK-10 renal, 108%; with ACHN renal, 84.4%. The growth is 96.1% in the assay with CAKI-1 renal, 55.4% in the assay with A498 renal, -20.9% (active) in the assay on CCRF-CEM leukemia and -22.2% (active) in the assay with MOLT-4 leukemia.
